Data published in PubChem BioAssay (Tox21).
Results filed as inconclusive are left out. Activity calls are given as the source filed them. Unless noted, calls follow the shape of the dose curve; as a rule, active = well fitted curve in the direction sought with a large enough effect in the repeat runs; inconclusive = weak or mixed curves; inactive = no such curve, though single readings can be large; an effect the other way counts as inactive or inconclusive.

Experiments:
[1] = target: Thyrotropin receptor (Homo sapiens) (UniProt P16473); assay: qHTS assay to identify small molecule agonists of the thyroid stimulating hormone receptor (TSHR) signaling pathway (AID 1224843; calls by dose curve; also: nearly all actives have a fitted effect of over 45% in size)
Chain of Thyrotropin receptor (Homo sapiens) (P16473 whole entry, looked up): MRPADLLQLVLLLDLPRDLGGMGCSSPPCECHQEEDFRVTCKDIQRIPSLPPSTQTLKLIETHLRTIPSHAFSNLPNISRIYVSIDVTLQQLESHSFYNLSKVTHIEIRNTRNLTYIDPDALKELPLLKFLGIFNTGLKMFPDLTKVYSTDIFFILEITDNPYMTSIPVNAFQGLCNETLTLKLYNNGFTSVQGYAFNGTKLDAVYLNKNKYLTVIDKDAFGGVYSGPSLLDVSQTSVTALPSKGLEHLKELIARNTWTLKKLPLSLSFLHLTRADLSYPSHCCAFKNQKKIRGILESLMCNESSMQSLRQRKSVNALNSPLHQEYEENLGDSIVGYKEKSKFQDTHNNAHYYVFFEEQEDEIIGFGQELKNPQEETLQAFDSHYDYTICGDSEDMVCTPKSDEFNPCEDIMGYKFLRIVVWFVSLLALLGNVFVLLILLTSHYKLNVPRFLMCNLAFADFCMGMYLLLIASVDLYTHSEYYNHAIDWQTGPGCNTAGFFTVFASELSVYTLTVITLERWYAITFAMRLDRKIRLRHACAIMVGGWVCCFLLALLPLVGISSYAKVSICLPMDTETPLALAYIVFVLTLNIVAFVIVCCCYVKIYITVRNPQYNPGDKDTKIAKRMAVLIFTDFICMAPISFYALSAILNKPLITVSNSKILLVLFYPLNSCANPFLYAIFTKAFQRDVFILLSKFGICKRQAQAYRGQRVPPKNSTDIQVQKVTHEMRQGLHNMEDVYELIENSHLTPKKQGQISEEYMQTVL
Summary of the method: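 TSHR-HEK293 cells in agonist mode, 30 min room-temperature step, then cAMP measured by competitive HTRF (cAMP-d2 with anti-cAMP cryptate) after 1 h at room temperature. Tested at 15 concentrations in triplicate.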

[2] = qHTS assay to identify small molecule agonists of the hypoxia (HIF-1) signaling pathway - cell viability counter screen (AID 1224844; calls by dose curve; also: nearly all actives have a fitted effect of over 50% in size; also: potency is read from the fitted curve at half-maximal effect)
Summary of the method: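 Tox21 10K compounds were added to HRE-bla ME-180 cells (0.5% dialyzed FBS) and incubated 17 hrs at 37C; ATP-based CellTiter-Glo luminescence then reported cell viability in the same wells.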

[3] = qHTS assay to identify small molecule agonists of the estrogen related receptor (ERR) signaling pathway from Tox21 library (AID 1224849; calls by dose curve; also: nearly all actives have a fitted effect of over 15% in size); settings: ERR reporter cell line, ONE-Glo luciferase, 18 h; at 92.4 µM (top of the series) unless noted
Summary of the method: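 Agonist signal is luciferase luminescence from an ERR reporter cell line treated 18 h at 37 C with DMSO-dissolved compounds, read 30 min after ONE-Glo addition at room temperature.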

[4] = qHTS RealTime-Glo MT Cell Viability Assay in HepG2 cells - 24 hour (AID 1224867); also: nearly all actives have a fitted effect of over 50% in size; also: potency is read from the fitted curve at half-maximal effect
Summary of the method: (§1)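 Real-time, nonlytic viability: 600 HepG2 cells/well mixed with NanoLuc enzyme plus prosubstrate; 5 h settle, compound (DMSO) added by pintool; luminescence monitored over 40 h at 37 C.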

[5] = qHTS RealTime-Glo MT Cell Viability Assay in HEK293 cells - 32 hour (AID 1224868); also: nearly all actives have a fitted effect of over 50% in size; also: potency is read from the fitted curve at half-maximal effect
Summary of the method: (§2)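 Cells + reagent dispensed (600 cells/well, HEK293) → 5 h at 37 C/5% CO2 → 23 nL compound in DMSO pinned → 40 h at 37 C → luminescence read at 0, 8, 16, 24, 32, 40 h.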

[6] = A CellTox Green Cytotoxicity Assay to monitor cytotoxicity in HEK293 cells - 0 hour (AID 1224869); also: nearly all actives have a fitted effect of over 50% in size; also: potency is read from the fitted curve at half-maximal effect
Summary of the method: (§3)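 Cytotoxicity was tracked continuously in HEK293 cells by a DNA-binding dye excluded from viable cells. Compounds were transferred in DMSO 5 h after seeding; fluorescence was recorded at intervals up to 40 h.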

[7] = qHTS RealTime-Glo MT Cell Viability Assay in HepG2 cells - 40 hour (AID 1224870); also: nearly all actives have a fitted effect of over 50% in size; also: potency is read from the fitted curve at half-maximal effect
Summary of the method: (§4)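 HepG2 cells (600/well) mixed with RealTime-Glo MT reagent, settled 5 h at 37 C/5% CO2 before compound addition. Nonlytic NanoLuc luminescence from viable-cell prosubstrate reduction read repeatedly during 40 h treatment at 37 C.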

[8] = qHTS RealTime-Glo MT Cell Viability Assay in HEK293 cells - 16 hour (AID 1224872); also: nearly all actives have a fitted effect of over 50% in size; also: potency is read from the fitted curve at half-maximal effect; as to activity change, negative = cytotoxicity: top concentration of the series differs between compounds
Summary of the method: as §2

[9] = qHTS RealTime-Glo MT Cell Viability Assay in HepG2 cells - 8 hour (AID 1224873); also: nearly all actives have a fitted effect of over 55% in size
Summary of the method: as §4

[10] = qHTS RealTime-Glo MT Cell Viability Assay in HEK293 cells - 40 hour (AID 1224874); settings: RealTime-Glo luminescence; max response: hits give low values; also: nearly all actives have a fitted effect of over 50% in size; also: potency is read from the fitted curve at half-maximal effect
Summary of the method: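 Nonlytic bioluminescent viability monitoring. HEK293 at 600 cells/well with reagent; 5 h settle; compound transfer by pintool; plates held at 37 C and read at set time points.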

[11] = A CellTox Green Cytotoxicity Assay to monitor cytotoxicity in HEK293 cells - 24 hour (AID 1224875); also: nearly all actives have a fitted effect of over 45% in size; also: potency is read from the fitted curve at half-maximal effect
Summary of the method: as §3

[12] = A CellTox Green Cytotoxicity Assay to monitor cytotoxicity in HepG2 cells - 16 hour (AID 1224876); also: nearly all actives have a fitted effect of over 45% in size; also: potency is read from the fitted curve at half-maximal effect
Summary of the method: (§5)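 Real-time, homogeneous cytotoxicity readout: dead-cell DNA staining by CellTox Green in HepG2 monolayers, fluorescence measured at timed intervals up to 40 h of continuous compound exposure.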

[13] = qHTS RealTime-Glo MT Cell Viability Assay in HepG2 cells - 32 hour (AID 1224877); also: nearly all actives have a fitted effect of over 55% in size; also: potency is read from the fitted curve at half-maximal effect
Summary of the method: as §1

[14] = A CellTox Green Cytotoxicity Assay to monitor cytotoxicity in HepG2 cells - 24 hour (AID 1224878); also: nearly all actives have a fitted effect of over 45% in size; also: potency is read from the fitted curve at half-maximal effect
Summary of the method: as §5

[15] = A CellTox Green Cytotoxicity Assay to monitor cytotoxicity in HepG2 cells - 40 hour (AID 1224879); also: nearly all actives have a fitted effect of over 40% in size; also: potency is read from the fitted curve at half-maximal effect
Summary of the method: as §5

[16] = qHTS assay to identify small molecule agonists of the hypoxia (HIF-1) signaling pathway (AID 1224846; active = well fitted activation curve with a large enough effect in the signal ratio in the repeat runs, not every such curve was filed as active; the % refers to the signal ratio)
Summary of the method: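 Steps: seed ME-180 HRE-bla cells (2,000/well, 0.5% dialyzed FBS); incubate 5 hrs at 37C; pin-transfer compounds or DMSO; incubate 17 hrs; add LiveBLAzer B/G substrate CCF4-AM; measure reporter activation by FRET.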

[17] = A CellTox Green Cytotoxicity Assay to monitor cytotoxicity in HEK293 cells - 40 hour (AID 1224871); also: nearly all actives have a fitted effect of over 45% in size; also: potency is read from the fitted curve at half-maximal effect
Summary of the method: as §3

[18] = qHTS assay to identify small molecule agonists of H2AX - cell viability counter screen (AID 1224847; calls by dose curve; also: top concentration of the series differs between compounds; nearly all actives have a fitted effect of over 30% in size)
Summary of the method: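 For this counter screen, overnight-attached CHO-K1 cells received test compounds (15 concentrations, 0.76% DMSO final); 3 hr later at 37C, CellTiter-Glo reagent was added and luminescence recorded after 30 min at room temperature.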

[19] = qHTS assay to identify small molecule antagonists of the estrogen related receptor (ERR) signaling pathway from Tox21 library (AID 1224848); also: nearly all actives have a fitted effect of over 50% in size
Summary of the method: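 ERR reporter cell line (from NTP) seeded 2,000 cells/well, rested 6 h at 37 C/5% CO2, then pin-dosed with compounds in DMSO. After 18 h at 37 C, ONE-Glo added; luminescence read after 30 min at room temperature.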

[20] = qHTS assay to identify small molecule agonists of H2AX (AID 1224845; active = well fitted activation curve with a large enough effect in the signal ratio in the repeat runs, not every such curve was filed as active; the % refers to the signal ratio)
Summary of the method: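 Wild-type CHO-K1 cells, plated overnight, exposed 3hr at 37C to 15 concentrations (0.76% DMSO final). Lysed, then HTRF anti-pH2AX (S139) cryptate and anti-H2AX-d2 antibodies, 24 hr room temperature; 665/620 nm emission read.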
% is scaled to controls: 0 for no effect and ±100 for the full control effect.

O=C(CCc1ccc(O)cc1)c1c(O)cc(O)cc1O
active: Potency [5] 39.8 µM | Potency [8] 25.1 µM | Potency [10] 39.8 µM
inactive: Potency [1] | Potency [2] | activity change, positive = activation [3] -22.5% | Potency [4] | Potency [6] | Potency [7] | Potency [9] | Potency [11] | Potency [12] | Potency [13] | Potency [14] | Potency [15]

Oc1cccc(Nc2ccccc2)c1
inactive: Potency [1] | Potency [2] | outcome [16] | Potency [4] | Potency [7] | Potency [17] | Potency [9] | Potency [11] | Potency [12] | Potency [14] | Potency [15]
active: Potency [5] 14.4 µM | Potency [8] 22.8 µM

CC1CC(OC(=O)C(O)c2ccccc2)CC(C)(C)N1C (centres undefined)
inactive: Potency [1] | Potency [2] | Potency [18] | Potency [19] | activity change, positive = activation [3] -3.41% [at 42.5 µM] | Potency [4] | Potency [5] | Potency [6] | Potency [7] | Potency [17] | Potency [8] | Potency [9] | Potency [11] | Potency [13] | Potency [14] | Potency [15]

CC(=O)NC1(c2cccc(F)c2)CCN(CC[C@@]2(c3ccc(Cl)c(Cl)c3)CN(c3ccccc3)C(=O)CO2)CC1
active: Potency [2] 39 µM | Potency [4] 43.8 µM | Potency [5] 17.4 µM | Potency [7] 43.8 µM | Potency [8] 17.4 µM | Potency [10] 17.4 µM | Potency [13] 43.8 µM | Potency [15] 43.8 µM
inactive: Potency [1] | outcome [16] | Potency [6]

C=Cc1ccc(S(=O)(=O)O)cc1
inactive: Potency [1] | Potency [20] | outcome [16] | Potency [18] | Potency [19] | activity change, positive = activation [3] 6.91% | Potency [4] | Potency [5] | Potency [6] | Potency [7] | Potency [8] | Potency [9] | max response [10] -10.1%
active: Potency [14] 49 µM | Potency [15] 54.9 µM

Cc1cc(=O)c2c(O)c3c(O)cc(=O)c4c3c3c(cc(O)c1c23)C(C)(C)C=4O
inactive: activation [1] 13.3% [at 19 µM] | activity change, negative = cytotoxicity [2] 15.9% [at 15.8 µM] | activation [16] -2.37% [at 15.8 µM] | activity change, negative = cytotoxicity [8] -25.2% [at 15.8 µM] | viability change, negative = cytotoxic [9] -10.2% [at 15.8 µM]
active: Potency [5] 1.17 µM | Potency [6] 3.69 µM | Potency [17] 4.65 µM | Potency [11] 5.22 µM | Potency [12] 4.65 µM | Potency [14] 4.65 µM | Potency [15] 3.69 µM

O=C1c2ccccc2C(=O)c2c(O)c(O)cc(O)c21
inactive: Potency [1] | Potency [2] | outcome [16] | Potency [19] | activity change, positive = activation [3] -7.48% | Potency [4] | Potency [5] | Potency [6] | Potency [7] | Potency [17] | Potency [8] | Potency [9] | max response [10] 9.06% | Potency [11] | Potency [12] | Potency [13] | Potency [14] | Potency [15]

Cc1[nH]cnc1CN1CCc2c(c3ccccc3n2C)C1=O
inactive: Potency [1] | Potency [20] | outcome [16] | Potency [18] | Potency [19] | activity change, positive = activation [3] -18.3% [at 42.5 µM] | Potency [4] | Potency [5] | Potency [6] | Potency [7] | Potency [17] | Potency [8] | Potency [9] | max response [10] -24.4% | Potency [11] | Potency [12] | Potency [13] | Potency [14] | Potency [15]
